# Results reported in the supplement of paper PMC6555819.
# How the values were obtained:
# Experiment in all cases: PBM binding z-score (relative to random genomic background probes); higher = stronger binding; sequences stand for … in GC…GCGATTGACAGCGTAGAATGAAGG
# [1] = system: FXR:RXRa (NR concentration 270 nM, RXRa partner concentration 90 nM)
# Method in brief: (§1)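 Probes were double-stranded and carried 34-nt variable regions with direct-repeat seeds, single-nucleotide variants, half-site ablations and random human genomic background sequences, printed on custom Agilent 4×180K protein-binding microarrays. Arrays were incubated 1 h with ligand-free nuclear receptor dimers in PBS pH 7.4, 2% milk, 0.02% Triton X-100, 1 mM DTT, 0.2 mg/mL BSA and 0.4 mg/ml salmon testes DNA. Antibodies against each partner (one per run) detected binding, and scanned fluorescence was regression-normalized. Binding z-scores use the random background probes as reference.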
# [2] = system: LXRa:RXRa (NR concentration 270 nM, RXRa partner concentration 90 nM)
# Method in brief: as §1
# [3] = system: LXRa homodimer (NR concentration 270 nM)
# Method in brief: as §1
# [4] = system: LXRb:RXRa (NR concentration 270 nM, RXRa partner concentration 90 nM)
# Method in brief: as §1
# [5] = system: LXRb homodimer (NR concentration 270 nM)
# Method in brief: as §1
# [6] = system: PPARa:RXRa (NR concentration 270 nM, RXRa partner concentration 90 nM)
# Method in brief: as §1
# [7] = system: PPARg:RXRa (NR concentration 180 nM, RXRa partner concentration 90 nM)
# Method in brief: as §1
# [8] = system: PPARg:RXRa 270nM:90nM, anti-RXR (NR concentration 270 nM, RXRa partner concentration 90 nM)
# Method in brief: as §1
# [9] = system: PPARg:RXRa 30nM:10nM, anti-RXR (NR concentration 30 nM, RXRa partner concentration 10 nM)
# Method in brief: as §1
# [10] = system: PPARg:RXRa 90nM:30nM, anti-RXR (NR concentration 90 nM, RXRa partner concentration 30 nM)
# Method in brief: as §1
# [11] = system: PPARg:RXRa DBDmut IVT, anti-RXR (DBD mutation: RXRa K156A/R161A, NR concentration 270 nM, RXRa partner concentration 90 nM)
# Method in brief: as §1
# [12] = system: PPARg:RXRa IVT, anti-PPARg (NR concentration 270 nM, RXRa partner concentration 90 nM)
# Method in brief: as §1
# [13] = system: PPARg DBDmut:RXRa IVT, anti-PPARg (DBD mutation: PPARg1 K132A/R137A, NR concentration 270 nM, RXRa partner concentration 90 nM)
# Method in brief: as §1
# [14] = system: PPARg DBDmut IVT, anti-PPARg (DBD mutation: PPARg1 K132A/R137A, NR concentration 270 nM)
# Method in brief: as §1
# [15] = system: PPARg homodimer (NR concentration 180 nM)
# Method in brief: as §1
# [16] = system: PXR:RXRa (NR concentration 270 nM, RXRa partner concentration 90 nM)
# Method in brief: as §1
# [17] = system: PXR homodimer (NR concentration 270 nM)
# Method in brief: as §1
# [18] = system: RARa:RXR (NR concentration 270 nM, RXRa partner concentration 90 nM)
# Method in brief: as §1
# [19] = system: RARa homodimer (NR concentration 270 nM)
# Method in brief: as §1
# [20] = system: RARb:RXRa (NR concentration 270 nM, RXRa partner concentration 90 nM)
# Method in brief: as §1
Sequence,PBM binding z-score [1],PBM binding z-score [2],PBM binding z-score [3],PBM binding z-score [4],PBM binding z-score [5],PBM binding z-score [6],PBM binding z-score [7],PBM binding z-score [8],PBM binding z-score [9],PBM binding z-score [10],PBM binding z-score [11],PBM binding z-score [12],PBM binding z-score [13],PBM binding z-score [14],PBM binding z-score [15],PBM binding z-score [16],PBM binding z-score [17],PBM binding z-score [18],PBM binding z-score [19],PBM binding z-score [20]
CGTCCAAGGTCAGCAGGTCATTGAAAGCGACGTG,6.58,4.67,1.51,3.86,-0.214,5.46,5.09,4.94,1.14,3.42,2.83,3.78,0.265,-0.0575,3.28,4.51,0.829,5.89,0.397,5.51
AGAACGCGGGCACGCTGAGTTGATAGCAGAGTAG,-0.237,-0.318,-0.326,-0.68,-1.1,-0.532,0.363,-0.844,-0.786,-0.727,0.0817,-0.217,-0.65,-1.15,-0.455,-0.502,-0.289,-0.215,-0.302,0.31
ACTTACGGGTCAGCGAGGTTATAGCACGCGTATA,4.94,3.87,0.399,3.41,0.42,4.9,3.94,4.15,1.13,2.59,1.92,3.48,0.822,0.254,1.62,4.18,1.12,4.25,0.477,4.09
TTACCAAGGTGAAGGCCGTTGATCCCTCTGTAGA,0.294,0.227,-0.606,0.138,-0.941,1.33,0.354,1.33,0.659,0.916,1.67,2.18,-0.266,0.1,0.061,0.0988,-0.493,0.33,-0.621,1.34
GGAACAAGGGCAAAGTTGATAGCATCTGTCGACG,0.623,0.618,-0.274,0.612,-0.0187,3.56,5.8,6.3,5.66,6.8,2.8,3.73,0.621,-0.078,0.637,0.784,0.0632,0.948,0.248,2.42
TCGATTAGTTGATTAGGGCAACCGAAACAGCGGA,-1.31,-0.186,-0.313,0.118,-0.308,0.322,0.147,1.25,2.88,2.19,1.68,1.02,-0.465,0.363,0.609,0.11,-0.141,0.208,0.0713,0.744
ATCACTAGGTAAAGATAGTTCAGTGAATGCAAAT,0.213,3.82,0.581,0.654,0.171,0.991,1.13,0.685,0.585,0.404,3.21,2.54,1.22,1.14,0.795,1.02,0.598,0.654,1.19,0.635
ATCGAAAGGTCGAAGGTGATTATACCCACCCGAA,4.31,3.69,0.425,2.92,0.626,4.48,4.21,4.47,2.33,3.99,0.155,2,1.25,0.935,1.86,2.89,0.393,4.03,0.957,3.5
CCTACTGGGCCATTCAGAGCTCATTGATCATATG,-0.592,-0.786,-0.476,-0.728,-0.785,0.169,0.223,0.0807,-0.459,-0.224,4.75,3.12,-0.435,-0.6,-0.275,-0.612,-0.562,-0.258,-0.409,-0.143
TAGCCTAGGTCATGGGGGCCAGTATAGTGTCGGC,4.96,4,0.742,4.86,5.38,4.64,4.04,4.26,1.09,3.11,1.91,4.23,4.89,4.09,2.19,3.01,0.254,3.41,0.4,4.04
CCTATTAGTTGACCAAAAGGGCAACCGAAGCTCG,0.908,0.905,0.816,1.02,0.763,1.5,0.545,1.52,0.286,1.18,0.681,1.22,-0.0971,1.05,2.38,1.09,0.687,1.37,1.39,2.51
CCTCGGAGGACAGAAGGTCAGAGGTGTCCGCTTT,1.1,1.45,0.406,0.796,-0.636,2.06,0.463,1.58,-0.408,0.771,-0.101,0.357,-1.36,-1.55,0.853,1.4,0.183,2.11,0.0276,3.32
ACTAGCGGGCCAAGTTTGGGTCACTCAAACAAAG,0.106,-0.183,-0.598,0.723,-0.855,1.5,-0.111,0.168,-0.66,0.126,0.418,0.997,-0.878,-0.789,0.424,0.722,-0.623,1.51,-1.37,1.64
AGTCAAAGTTCACTAGGTAACGGAAGATTCAGCT,4.46,5.19,2.4,3.15,1.03,4.82,6.78,6.56,3.1,5.71,2.88,4.85,0.928,0.734,2.34,4.05,2.12,3.09,1.02,4.71
CCGTGTAGGTTATGGGGCATTCAGGCAACGGTGA,0.503,0.731,0.151,0.984,0.31,2.13,2.03,3.57,1.74,3.16,2.12,2.67,-1.11,-0.904,1.42,0.0818,-0.178,0.761,0.31,1.33
ATATGTAGGTTACACCCGGGTCATTCAGGCTATG,2.03,4.01,1.46,3.12,0.769,4.84,6.51,5.36,3.01,4.69,7.06,7.68,2.55,1.68,1.71,3.62,1.57,3.89,0.619,2.35
CAACCTAGGTCAAGAGGTCAAAGTCCGCTTCCCG,6.93,6.34,6.16,5.73,1.82,5.97,7.35,6.76,3.67,5.86,4.75,5.45,0.0311,-0.16,5.72,6.26,2.37,7.74,2.15,5.42
ATATGTAGGTTACTTCCGGGTCATTCAGGCTATG,2.58,5.79,2,3.81,1.01,4.23,5.4,4.83,2.21,4.06,7.27,7,2.25,1.76,2.39,3.68,1.81,3.76,0.485,2.36
GCTGCTAGGTCAGGTTGGACAGCTAACGGGTACG,1.1,0.591,-0.119,0.0809,-0.346,1.2,0.798,0.804,-0.236,-0.0943,2.44,2.18,-0.356,-0.812,0.345,0.082,-0.273,0.436,-0.846,3.39
AATACAGGGTCATCGTAGGCCAGACTACGCACAG,7.17,6.52,2.16,5.02,1.46,6.05,6.77,6.04,2.96,4.83,2.63,4.16,1.31,1.03,2.16,4.73,0.736,4.7,0.914,4.5
TTTATTAGTTGAAGGGCAACCGACGAGTCCGTTT,0.831,0.834,0.746,0.739,0.614,0.899,0.644,1.71,1.09,1.95,0.976,0.967,0.878,1.23,1.41,0.818,1.45,0.575,1.48,1.68
ACATACAGGTGAGTGAAGGTAACTCAGCTGGACG,0.866,0.707,-0.217,-0.161,-0.321,1.21,1.28,0.814,0.519,0.883,2.31,2.03,0.417,0.188,0.393,0.304,-0.247,0.687,-0.0591,0.763
CTACCAAGGTGAACAAGGTCGTTGTTTACTATTC,1.24,1.22,-0.0325,1.85,-0.465,2.46,0.787,1.29,-0.0619,0.702,2.55,2.57,0.468,0.107,0.724,2.78,1.16,2.27,-0.486,2
TCGAGTAGGTTAGTCGAGGCATTCAGCCAACATA,0.165,-0.288,-0.432,-0.531,-1.3,0.172,-0.115,0.522,0.735,0.72,1.97,1.28,-0.938,-0.136,0.168,-0.24,-0.481,0.0963,-0.326,-0.133
ACTATTAGTTGAGACGAGAGCAACCGATAGGTTG,-0.0812,-0.233,-0.161,-0.216,0.14,-0.533,0.493,-0.133,0.37,0.081,-0.112,-0.0541,0.442,0.157,0.139,-0.467,-0.273,-0.313,0.747,-0.263
TGTGCTAGGTCAGTTGGTCAGCTAACGAGCTGCC,0.928,0.621,-0.546,-0.0513,0.565,1.23,0.656,1.19,-0.306,0.746,1.29,3.02,-0.307,0.199,0.18,0.0475,-0.625,0.36,-0.296,3.26
TGAATGAGGTAAAAGATCAGGGAACGTGGCGTCG,0.359,-0.0204,-0.712,-0.13,-0.307,2.5,3.68,5.02,3.41,5.53,0.669,2.02,0.836,-0.202,0.305,-0.0852,-0.139,0.545,-0.524,0.0467
CAAACTAGGTCACCGGCAGGTCAAAGTCCGCATG,5.82,5.46,3.97,4.21,0.888,5.7,9.54,7.62,5.44,7.61,8.64,8.72,2.38,0.783,4.83,5.26,0.922,6.42,1.55,4.93
